Test results as given in PubChem BioAssay (NCATS).
Records with an inconclusive call do not appear. Calls of active or inactive are those of the source. Calls come from the whole dose curve; as a rule, active = well fitted cell-killing curve with a large enough effect; inconclusive = small, poorly fitted or top-dose-only effect, or effect the other way; inactive = flat fitted curve, though single readings scatter.
% is set by controls: 0 for no effect and ±100 for the full control effect.

The molecules below were run on CAOV3 (assay: Primary qHTS to identify gynecologic anti-cancer compounds using libraries of approved drugs and bioactive compounds (AID 1345084; note: nearly all actives have a fitted effect of over 55% in size)). Conditions: Gynecologic cancer cell panel viability, ATPlite luminescence, 48 h; series mostly up to 57.5 µM; activity change, negative = cytotoxicity: at the top concentration.
Text: National Center for Advancing Translational Sciences [NCATS] Assay Overview: Chemotherapeutic drug responses vary from cancer to cancer and from patient to patient. These variations could be caused by a number of factors including patient genomic background, tumor mutations, tumor heterogeneity, and aspects of drug treatment. Chemotherapeutic drug resistance is also a common issue and can lead to ineffective treatment and patient death. Here we have profiled the cell killing effects of thousands of compounds to characterize the responses in three gynecological cancers, identify cancer-selective compounds, and understand the diversity of responses to these compounds from pan-cancer suppressors to single cell line selective compounds. In this assay, we screened a 7,914 compound drug library that included approved drug and bioactive compounds in six ovarian, three cervical, and […] placental cancer cell lines using the ATPlite assay for cell viability. […] The cervical cancer cell lines included HeLa, Ca Ski, and C-33 A. The placental cancer cell lines included JEG-3. HEK 293T cells were used as the control cell line to determine the selectivity index. ATPlite is a luminescence based assay reliant on the conversion of a luciferase substrate to light in the presence of ATP. As a cytotoxic compound will suppress growth and decrease the number of cells, the concentration of ATP will decrease, and less light signal will be detected in the well.
Assay Protocol Summary: 1,000 cells in 4 uL of media were dispensed into white, solid bottom 1536-well plates using a Multidrop Combi (Thermo Scientific). The Assay plates were incubated for 16 hours at 37 C with 5% CO2 in assay plates, followed by the addition of 23 nL of DMSO or drug dissolved in DMSO. Each compound was assayed in five concentrations (0.092, 0.46, 2.3, 11.5, and 57.5 uM), using the automated Wako 1536 Pin Tool workstation and incubated at 37 C with 5% CO2 48 hours. 4 uL of ATPlite, the ATP monitoring reagent, was then added to the each well of the assay plates using the Multidrop Combi reagent dispenser followed by incubation for 15 minutes at room temperature. The resulting luminescence was measured using the ViewLux plate reader.
With `O=C(NC1CCOCC1)c1ccc(-c2cc(-c3cn[nH]c3-c3ccccn3)ccn2)cc1` the “activity change, negative = cytotoxicity” value was 6.46% (inactive).
`CC(=O)N[C@@H](CS)C(=O)O` was tested, and the “activity change, negative = cytotoxicity” value was 7.04% (inactive).
With `CO[C@H]1C=CO[C@@]2(C)Oc3c(C)c(O)c4c(O)c(c5c(c4c3C2=O)NC2(CCN(CC(C)C)CC2)N=5)=NC(=O)C(C)=CC=C[C@H](C)[C@H](O)[C@@H](C)[C@@H](O)[C@@H](C)[C@H](OC(C)=O)[C@H]1C` the “activity change, negative = cytotoxicity” value was -0.526% (inactive).
In the case of `CN(C)Cc1ccc(-c2nc3cccc4c3n2CCNC4=O)cc1`, the “activity change, negative = cytotoxicity” value is reported as -6.09% (inactive).
With `O=C1NCC2(CCN(CCc3ccccc3)CC2)O1` the “activity change, negative = cytotoxicity” value was 4.18% (inactive).
`CC(=O)O[C@]1(C(C)=O)CC[C@H]2[C@@H]3C=C(Cl)C4=CC(=O)[C@@H]5C[C@@H]5[C@]4(C)[C@H]3CC[C@@]21C` was tested, and the Potency was “inactive”.
`Cc1ccn(-c2ccc(-c3ncco3)cc2)c(=O)c1-c1ccc2nc(N)ncc2c1` was tested, and the “activity change, negative = cytotoxicity” value was -2.11% (inactive).
`CCn1cc(C(=O)O)c(=O)c2ccc(C)nc21` was tested, and the “activity change, negative = cytotoxicity” value was -0.784% (inactive).
In the case of `CC(C)(C)OC(=O)N[C@H]1CCCCCC=C[C@@H]2C[C@@]2(C(=O)NS(=O)(=O)C2CC2)NC(=O)[C@@H]2C[C@@H](OC(=O)N3Cc4cccc(F)c4C3)CN2C1=O`, the “activity change, negative = cytotoxicity” value is reported as -0.468% (inactive).
`CCN(CC)C(=O)c1ccc(O)c(OC)c1` was tested, and the “activity change, negative = cytotoxicity” value was 5.55% (inactive).
In the case of `O=C(NCCN1CCOCC1)c1ccc(Cl)cc1`, the “activity change, negative = cytotoxicity” value is reported as 0.558% (inactive).
In the case of `COc1ccc2c(Oc3ccc(NC(=O)c4c(C)n(CC(C)(C)O)n(-c5ccccc5)c4=O)cc3F)ccnc2c1`, the “activity change, negative = cytotoxicity” value is reported as -19.1% (inactive).
For `COC(=O)[C@@H]1[C@H]2C[C@H]3c4[nH]c5ccccc5c4CCN3C[C@@H]2CC[C@@H]1O`, the Potency was “inactive”.
`CCN(CC)CCNC(=O)c1ccc(N)cc1` was tested, and the Potency was “inactive”.
`O=c1[nH]cnc2c1ncn2[C@H]1CC[C@@H](CO)O1` was tested, and the Potency was “inactive”.
For `CC(C)[C@H](CO)Nc1nc(Nc2ccc(C(=O)O)c(Cl)c2)c2ncn(C(C)C)c2n1`, the “activity change, negative = cytotoxicity” value was 17.5% [at 25.3 µM] (inactive).
With `CC1(C)CCC(CN2CCN(c3ccc(C(=O)NS(=O)(=O)c4ccc(NCC5CCOCC5)c([N+](=O)[O-])c4)c(Oc4cnc5[nH]ccc5c4)c3)CC2)=C(c2ccc(Cl)cc2)C1` the “activity change, negative = cytotoxicity” value was 8.74% [at 25.3 µM] (inactive).
With `COCCOC(=O)C1=C(C)NC2=C(C(=O)CC(c3ccccc3OC)C2)C1c1cccc(O)c1` (stereo not given) the “activity change, negative = cytotoxicity” value was -8.13% (inactive).
`Cn1c(N2CCCCS2(=O)=O)nc(C(=O)NCc2ccc(F)cc2)c(O)c1=O` was tested, and the “activity change, negative = cytotoxicity” value was 4.38% (inactive).
`C[N+](C)(C)CC(=O)O` was tested, and the “activity change, negative = cytotoxicity” value was -2.66% (inactive).
In the case of `NCCS`, the “activity change, negative = cytotoxicity” value is reported as 1.93% (inactive).
In the case of `CC(C)(C)c1ccc(C(O)CCCN2CCC(C(O)(c3ccccc3)c3ccccc3)CC2)cc1` (stereo not given), the “activity change, negative = cytotoxicity” value is reported as 4.27% (inactive).
For `CN1C[C@H]2c3ccccc3Oc3ccc(Cl)cc3[C@@H]2C1`, the “activity change, negative = cytotoxicity” value was -1.62% (inactive).
For `Cc1ccc(Nc2cc(-c3cccc(N4C(=O)c5ccccc5C4=O)c3)ncn2)cc1NS(C)(=O)=O`, the “activity change, negative = cytotoxicity” value was -10.5% (inactive).
With `NC(N)=Nc1nc(CSCC/C(N)=N/S(N)(=O)=O)cs1` the “activity change, negative = cytotoxicity” value was 3.17% (inactive).
In the case of `CCN1CCC[C@H]1CNC(=O)c1cc(S(N)(=O)=O)ccc1OC`, the Potency is reported as “inactive”.
`COc1cc2ncnc(-n3nc(-c4ccccn4)nc3N)c2cc1OC` was tested, and the “activity change, negative = cytotoxicity” value was 9.86% [at 25.3 µM] (inactive).
For `CC(=O)CCCCn1c(=O)c2c(ncn2C)n(C)c1=O`, the Potency was “inactive”.
With `O=C(O)CCc1nc(-c2ccccc2)c(-c2ccccc2)o1` the Potency was “inactive”.
In the case of `CC(C)C(=O)Oc1ccc(CO)cc1[C@H](CCN(C(C)C)C(C)C)c1ccccc1`, the “activity change, negative = cytotoxicity” value is reported as 10.9% (inactive).
`C[C@@H](O)[C@H]1C(=O)N2C(C(=O)O)=C(S[C@@H]3CN[C@H](C(=O)N(C)C)C3)[C@H](C)[C@H]12` was tested, and the Potency was “inactive”.
For `Cc1cccc(C)c1OCC(C)N` (stereo not given), the “activity change, negative = cytotoxicity” value was -14.2% (inactive).
`CCCCC1C(=O)N(c2ccccc2)N(c2ccccc2)C1=O` was tested, and the “activity change, negative = cytotoxicity” value was -2.64% (inactive).
For `CCn1c(C(=O)N(C2CC2)C2CC2)cc2c3c(ncn3C)c(Nc3cc(C)n(C)n3)nc21`, the “activity change, negative = cytotoxicity” value was 0.11% (inactive).
`C[N+](C)(C)CCCCCC[N+](C)(C)C` was tested, and the “activity change, negative = cytotoxicity” value was 0.475% (inactive).
With `CS(=O)c1ccc(-c2nc(-c3ccc(F)cc3)c(-c3ccncc3)[nH]2)cc1` (stereo not given) the “activity change, negative = cytotoxicity” value was 30.8% (inactive).
`Cc1c(NC(=O)c2ccc(C(C)(C)C)cc2)cccc1-c1cn(C)c(=O)c(Nc2ccc(C(=O)N3CCOCC3)cc2)n1` was tested, and the “activity change, negative = cytotoxicity” value was 10.1% [at 38.5 µM] (inactive).
In the case of `CCS(=O)(=O)N1CC(CC#N)(n2cc(-c3ncnc4[nH]ccc34)cn2)C1`, the “activity change, negative = cytotoxicity” value is reported as -3.51% (inactive).
For `CN(C)CCC(c1ccccc1)c1ccccn1` (stereo not given), the Potency was “inactive”.
`COc1ccc(C2CC(c3ccccc3)=NN2c2ccc(S(N)(=O)=O)cc2)cc1` (stereo not given) was tested, and the “activity change, negative = cytotoxicity” value was -2.48% (inactive).
